Results: PMC7862700, “An all-to-all approach to the identification of sequence-specific readers for epigenetic DNA modifications on cytosine”

Columns and labels:
Assay in all cases: DAPPL (digital affinity profiling via proximity ligation, sequencing); 10 mM Tris-HCl pH 7.5, 50 mM NaCl, 1 mM DTT, 4% glycerol, room temperature, 30 min; GST-TFs on glutathione beads, 16-mer random dsDNA library, 0.1% formaldehyde crosslink after washing; high values mean tight binding
FLI1 = target: T1, FLI1 (Homo sapiens, UniProt Q01543 1-452); settings: protein: recombinant; tags: N-terminal GST; dsDNA, one strand shown
T1 sequence: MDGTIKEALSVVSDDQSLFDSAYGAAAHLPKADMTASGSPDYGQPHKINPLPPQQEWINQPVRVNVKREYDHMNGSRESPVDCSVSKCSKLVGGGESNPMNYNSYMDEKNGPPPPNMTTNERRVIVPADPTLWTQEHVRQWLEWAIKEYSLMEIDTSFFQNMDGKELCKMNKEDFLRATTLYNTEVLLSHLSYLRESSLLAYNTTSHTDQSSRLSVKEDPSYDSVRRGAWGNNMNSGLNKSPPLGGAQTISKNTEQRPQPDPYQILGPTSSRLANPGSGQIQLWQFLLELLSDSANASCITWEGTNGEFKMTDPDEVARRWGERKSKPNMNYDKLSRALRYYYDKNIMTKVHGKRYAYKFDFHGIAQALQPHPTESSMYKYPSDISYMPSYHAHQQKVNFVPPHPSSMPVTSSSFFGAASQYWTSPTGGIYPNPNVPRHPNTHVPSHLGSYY
How it was run: (§1)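 Binding signal is given per hexamer as its read frequency for a factor divided by its frequency in the tag-only sample. GST-fused human transcription factors were expressed in yeast, captured on glutathione beads, barcoded with DNA and pooled with that sample, then incubated with 200 nmole of a 16-mer random double-stranded DNA library in Tris/NaCl/DTT/glycerol buffer for 30 min at room temperature. The pools were then washed, crosslinked, proximity-ligated, amplified by PCR and sequenced on an Illumina NextSeq500.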

ELK1 = target: T2, ELK1 (Homo sapiens, UniProt P19419 1-428); settings: protein: recombinant; tags: N-terminal GST; dsDNA, one strand shown
T2 sequence: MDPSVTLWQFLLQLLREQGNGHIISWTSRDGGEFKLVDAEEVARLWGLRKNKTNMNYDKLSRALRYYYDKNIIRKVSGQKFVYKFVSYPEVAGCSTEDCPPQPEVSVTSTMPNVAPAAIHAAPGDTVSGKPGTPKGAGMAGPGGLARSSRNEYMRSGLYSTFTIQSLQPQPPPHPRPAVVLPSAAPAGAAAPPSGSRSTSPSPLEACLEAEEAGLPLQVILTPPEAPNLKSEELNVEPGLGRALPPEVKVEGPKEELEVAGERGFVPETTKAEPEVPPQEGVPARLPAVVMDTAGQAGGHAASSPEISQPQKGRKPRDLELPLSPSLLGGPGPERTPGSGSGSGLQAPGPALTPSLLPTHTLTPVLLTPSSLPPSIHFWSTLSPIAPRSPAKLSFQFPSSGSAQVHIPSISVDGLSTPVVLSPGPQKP
How it was run: as §1

GABPA = target: T3, GABPA (Homo sapiens, UniProt Q06546 1-454); settings: protein: recombinant; tags: N-terminal GST; dsDNA, one strand shown
T3 sequence: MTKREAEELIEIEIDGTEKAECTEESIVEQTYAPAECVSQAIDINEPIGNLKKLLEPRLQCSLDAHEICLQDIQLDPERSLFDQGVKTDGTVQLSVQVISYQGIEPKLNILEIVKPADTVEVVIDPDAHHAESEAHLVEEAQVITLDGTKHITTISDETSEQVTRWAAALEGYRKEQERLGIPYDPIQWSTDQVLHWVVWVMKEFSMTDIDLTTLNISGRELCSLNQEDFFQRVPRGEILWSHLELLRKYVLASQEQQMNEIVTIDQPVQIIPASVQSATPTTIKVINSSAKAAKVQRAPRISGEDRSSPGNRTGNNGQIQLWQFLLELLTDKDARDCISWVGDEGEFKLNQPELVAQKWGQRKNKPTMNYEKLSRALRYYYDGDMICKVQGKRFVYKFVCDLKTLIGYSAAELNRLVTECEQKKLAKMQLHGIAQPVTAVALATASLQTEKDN
How it was run: as §1

ERG = target: T4, ERG (Homo sapiens, UniProt P11308 1-479); settings: protein: recombinant; tags: N-terminal GST; dsDNA, one strand shown
T4 sequence: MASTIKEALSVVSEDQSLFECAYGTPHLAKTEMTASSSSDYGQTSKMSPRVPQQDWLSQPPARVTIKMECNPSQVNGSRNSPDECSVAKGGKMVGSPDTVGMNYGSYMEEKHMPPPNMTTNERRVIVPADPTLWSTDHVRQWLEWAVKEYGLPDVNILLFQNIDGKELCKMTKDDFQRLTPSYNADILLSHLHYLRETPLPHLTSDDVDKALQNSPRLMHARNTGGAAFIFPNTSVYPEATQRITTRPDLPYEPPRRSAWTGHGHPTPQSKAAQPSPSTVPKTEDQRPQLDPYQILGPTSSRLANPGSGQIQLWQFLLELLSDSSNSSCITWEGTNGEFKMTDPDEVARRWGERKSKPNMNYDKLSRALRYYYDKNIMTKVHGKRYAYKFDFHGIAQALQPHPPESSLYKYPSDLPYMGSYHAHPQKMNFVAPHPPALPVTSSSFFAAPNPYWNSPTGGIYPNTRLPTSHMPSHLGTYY
How it was run: as §1

ELF1 = ELF1 (Homo sapiens, UniProt P32519 1-619); settings: protein: recombinant; tags: N-terminal GST; dsDNA, one strand shown
ELF1, sequence (P32519 whole entry): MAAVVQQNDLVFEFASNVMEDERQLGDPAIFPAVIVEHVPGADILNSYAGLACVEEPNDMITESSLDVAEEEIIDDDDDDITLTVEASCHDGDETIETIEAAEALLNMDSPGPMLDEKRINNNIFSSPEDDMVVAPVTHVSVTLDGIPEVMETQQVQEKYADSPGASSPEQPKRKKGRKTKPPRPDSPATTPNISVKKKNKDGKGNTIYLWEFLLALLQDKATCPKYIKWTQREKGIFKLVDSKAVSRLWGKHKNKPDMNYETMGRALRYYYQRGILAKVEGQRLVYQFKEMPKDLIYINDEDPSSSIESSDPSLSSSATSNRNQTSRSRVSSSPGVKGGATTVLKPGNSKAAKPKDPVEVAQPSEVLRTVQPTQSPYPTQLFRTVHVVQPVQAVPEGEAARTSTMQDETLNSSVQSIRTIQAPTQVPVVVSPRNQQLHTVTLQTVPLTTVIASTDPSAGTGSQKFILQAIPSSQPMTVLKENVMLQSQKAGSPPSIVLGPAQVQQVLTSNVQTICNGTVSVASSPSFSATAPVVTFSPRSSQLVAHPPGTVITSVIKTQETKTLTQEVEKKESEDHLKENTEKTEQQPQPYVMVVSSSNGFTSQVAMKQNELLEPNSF
How it was run: as §1

EHF = target: T5, EHF (Homo sapiens, UniProt Q9NZC4 1-300); settings: protein: recombinant; tags: N-terminal GST; dsDNA, one strand shown
T5 sequence: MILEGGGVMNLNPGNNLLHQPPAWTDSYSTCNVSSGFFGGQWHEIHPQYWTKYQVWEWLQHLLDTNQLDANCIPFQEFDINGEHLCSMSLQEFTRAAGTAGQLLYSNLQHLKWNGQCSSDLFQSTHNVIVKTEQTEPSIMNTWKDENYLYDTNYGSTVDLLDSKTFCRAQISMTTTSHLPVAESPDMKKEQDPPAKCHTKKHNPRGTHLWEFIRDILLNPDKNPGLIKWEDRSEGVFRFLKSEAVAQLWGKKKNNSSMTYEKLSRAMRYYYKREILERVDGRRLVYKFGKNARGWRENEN
How it was run: as §1

SPI1 = SPI1 (Homo sapiens, UniProt P17947 1-270); settings: protein: recombinant; tags: N-terminal GST; dsDNA, one strand shown
How it was run: as §1

SPIB = SPIB (Homo sapiens, UniProt Q01892 1-262); settings: protein: recombinant; tags: N-terminal GST; dsDNA, one strand shown
SPIB, sequence (Q01892 whole entry): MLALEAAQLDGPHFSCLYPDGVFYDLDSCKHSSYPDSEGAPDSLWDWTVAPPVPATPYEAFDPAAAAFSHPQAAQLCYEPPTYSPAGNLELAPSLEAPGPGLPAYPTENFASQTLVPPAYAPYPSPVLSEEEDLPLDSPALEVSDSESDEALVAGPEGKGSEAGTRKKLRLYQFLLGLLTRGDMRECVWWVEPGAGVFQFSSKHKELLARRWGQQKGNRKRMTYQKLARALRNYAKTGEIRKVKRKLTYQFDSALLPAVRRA
How it was run: as §1

ELK3 = target: T6, ELK3 (Homo sapiens, UniProt P41970 1-407); settings: protein: recombinant; tags: N-terminal GST; dsDNA, one strand shown
T6 sequence: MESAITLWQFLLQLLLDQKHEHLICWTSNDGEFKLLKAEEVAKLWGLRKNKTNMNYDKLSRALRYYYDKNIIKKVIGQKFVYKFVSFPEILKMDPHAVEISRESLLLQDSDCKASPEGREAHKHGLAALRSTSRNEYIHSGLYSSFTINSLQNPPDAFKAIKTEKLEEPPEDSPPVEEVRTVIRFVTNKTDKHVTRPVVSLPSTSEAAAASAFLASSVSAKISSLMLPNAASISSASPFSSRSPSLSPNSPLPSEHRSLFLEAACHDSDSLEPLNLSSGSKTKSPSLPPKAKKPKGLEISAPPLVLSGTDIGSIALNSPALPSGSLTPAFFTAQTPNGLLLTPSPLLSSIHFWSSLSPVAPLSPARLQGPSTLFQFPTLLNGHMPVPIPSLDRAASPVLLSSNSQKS
How it was run: as §1

FEV = target: T7, FEV (Homo sapiens, UniProt Q99581 1-238); settings: protein: recombinant; tags: N-terminal GST; dsDNA, one strand shown
T7 sequence: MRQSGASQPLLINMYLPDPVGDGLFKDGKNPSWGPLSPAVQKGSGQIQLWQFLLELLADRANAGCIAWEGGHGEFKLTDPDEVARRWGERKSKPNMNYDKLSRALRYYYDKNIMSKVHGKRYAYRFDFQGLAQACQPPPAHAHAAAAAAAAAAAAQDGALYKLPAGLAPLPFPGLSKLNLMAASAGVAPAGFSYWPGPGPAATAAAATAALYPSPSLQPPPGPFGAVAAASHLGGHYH
How it was run: as §1

ETV5 = ETV5 (Homo sapiens, UniProt P41161 1-510); settings: protein: recombinant; tags: N-terminal GST; dsDNA, one strand shown
ETV5, sequence (P41161 whole entry): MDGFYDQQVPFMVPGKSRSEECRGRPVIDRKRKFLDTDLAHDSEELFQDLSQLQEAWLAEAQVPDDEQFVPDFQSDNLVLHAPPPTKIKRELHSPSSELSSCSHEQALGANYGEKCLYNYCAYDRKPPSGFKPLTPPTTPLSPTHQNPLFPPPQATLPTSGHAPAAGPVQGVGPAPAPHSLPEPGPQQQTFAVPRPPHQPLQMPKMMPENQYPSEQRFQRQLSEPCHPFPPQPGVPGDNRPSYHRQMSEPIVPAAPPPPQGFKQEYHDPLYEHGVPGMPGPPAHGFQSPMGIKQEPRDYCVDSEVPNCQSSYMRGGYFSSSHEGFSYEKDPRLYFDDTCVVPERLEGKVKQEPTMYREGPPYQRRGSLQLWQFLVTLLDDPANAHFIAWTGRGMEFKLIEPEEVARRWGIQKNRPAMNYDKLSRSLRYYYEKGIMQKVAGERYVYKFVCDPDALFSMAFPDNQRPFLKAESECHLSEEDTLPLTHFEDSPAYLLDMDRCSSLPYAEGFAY
How it was run: as §1

HSF1 = HSF1 (Homo sapiens, UniProt Q00613 1-529); settings: protein: recombinant; tags: N-terminal GST; chain copies: 3; dsDNA, one strand shown
HSF1, sequence (Q00613 whole entry): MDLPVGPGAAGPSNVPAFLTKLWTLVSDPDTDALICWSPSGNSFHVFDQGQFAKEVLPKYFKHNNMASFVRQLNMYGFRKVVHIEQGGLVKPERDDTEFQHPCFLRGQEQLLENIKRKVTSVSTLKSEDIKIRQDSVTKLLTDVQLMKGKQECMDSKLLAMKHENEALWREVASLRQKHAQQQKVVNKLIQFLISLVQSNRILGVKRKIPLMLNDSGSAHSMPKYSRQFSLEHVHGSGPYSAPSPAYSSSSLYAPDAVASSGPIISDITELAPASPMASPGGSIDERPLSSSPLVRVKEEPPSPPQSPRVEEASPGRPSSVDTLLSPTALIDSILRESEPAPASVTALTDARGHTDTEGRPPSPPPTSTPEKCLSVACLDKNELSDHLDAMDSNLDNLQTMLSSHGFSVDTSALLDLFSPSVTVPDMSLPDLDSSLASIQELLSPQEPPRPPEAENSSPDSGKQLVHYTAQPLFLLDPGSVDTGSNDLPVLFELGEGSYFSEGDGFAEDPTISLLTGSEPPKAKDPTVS
How it was run: as §1

SPIC = target: T8, SPIC (Homo sapiens, UniProt Q8N5J4 1-248); settings: protein: recombinant; tags: N-terminal GST; dsDNA, one strand shown
T8 sequence: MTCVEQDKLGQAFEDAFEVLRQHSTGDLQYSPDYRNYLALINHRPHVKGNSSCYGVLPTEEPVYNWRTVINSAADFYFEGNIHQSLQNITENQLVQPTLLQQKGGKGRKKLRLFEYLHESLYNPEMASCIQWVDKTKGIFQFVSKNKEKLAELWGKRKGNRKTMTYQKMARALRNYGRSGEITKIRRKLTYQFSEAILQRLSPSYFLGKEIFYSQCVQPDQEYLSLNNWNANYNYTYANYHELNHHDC
How it was run: as §1

ELF4 = ELF4 (Homo sapiens, UniProt Q99607 1-663); settings: protein: recombinant; tags: N-terminal GST; dsDNA, one strand shown
ELF4, sequence (Q99607 whole entry): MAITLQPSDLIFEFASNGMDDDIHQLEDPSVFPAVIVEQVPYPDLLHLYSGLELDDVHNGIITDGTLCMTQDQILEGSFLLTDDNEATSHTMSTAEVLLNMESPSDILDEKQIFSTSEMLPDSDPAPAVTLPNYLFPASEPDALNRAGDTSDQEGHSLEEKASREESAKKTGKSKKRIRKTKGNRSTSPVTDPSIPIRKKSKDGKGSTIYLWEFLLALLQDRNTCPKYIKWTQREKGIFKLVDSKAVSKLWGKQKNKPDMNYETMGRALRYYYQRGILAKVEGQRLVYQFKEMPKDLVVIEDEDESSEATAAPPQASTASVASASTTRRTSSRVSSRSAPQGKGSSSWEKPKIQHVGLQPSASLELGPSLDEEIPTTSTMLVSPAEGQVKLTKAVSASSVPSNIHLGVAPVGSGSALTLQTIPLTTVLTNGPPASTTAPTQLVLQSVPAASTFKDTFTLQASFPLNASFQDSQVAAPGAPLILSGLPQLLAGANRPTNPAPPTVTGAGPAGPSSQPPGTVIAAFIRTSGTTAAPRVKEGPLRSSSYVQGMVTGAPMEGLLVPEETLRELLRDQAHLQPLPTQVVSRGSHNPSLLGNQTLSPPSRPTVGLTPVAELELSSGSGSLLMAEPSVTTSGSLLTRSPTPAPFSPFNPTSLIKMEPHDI
How it was run: as §1

ELK4 = target: T9, ELK4 (Homo sapiens, UniProt P28324-2 1-405); settings: protein: recombinant; tags: N-terminal GST; dsDNA, one strand shown
T9 sequence: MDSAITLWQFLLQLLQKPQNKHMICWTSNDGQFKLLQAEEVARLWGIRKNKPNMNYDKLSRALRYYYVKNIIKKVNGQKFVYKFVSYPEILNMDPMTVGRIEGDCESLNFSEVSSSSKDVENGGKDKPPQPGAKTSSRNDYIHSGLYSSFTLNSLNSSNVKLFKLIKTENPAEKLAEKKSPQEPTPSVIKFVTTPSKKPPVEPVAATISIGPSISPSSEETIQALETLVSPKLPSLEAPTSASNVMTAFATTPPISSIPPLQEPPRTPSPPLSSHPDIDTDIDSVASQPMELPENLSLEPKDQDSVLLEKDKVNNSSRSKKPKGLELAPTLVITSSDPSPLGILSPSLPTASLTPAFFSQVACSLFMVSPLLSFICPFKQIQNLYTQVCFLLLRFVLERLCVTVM
How it was run: as §1

ETV2 = target: T10, ETV2 (Homo sapiens, UniProt O00321 1-342); settings: protein: recombinant; tags: N-terminal GST; dsDNA, one strand shown
T10 sequence: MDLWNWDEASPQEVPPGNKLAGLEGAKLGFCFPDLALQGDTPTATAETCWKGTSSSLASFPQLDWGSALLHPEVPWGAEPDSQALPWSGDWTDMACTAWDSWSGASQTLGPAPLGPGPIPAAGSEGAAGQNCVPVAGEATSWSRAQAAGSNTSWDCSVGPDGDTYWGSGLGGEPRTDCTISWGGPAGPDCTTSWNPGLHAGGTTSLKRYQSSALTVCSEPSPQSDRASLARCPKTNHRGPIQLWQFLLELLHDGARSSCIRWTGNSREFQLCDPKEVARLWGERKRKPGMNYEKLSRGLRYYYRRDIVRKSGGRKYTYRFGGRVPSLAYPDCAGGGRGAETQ
How it was run: as §1

ELF3 = target: T11, ELF3 (Homo sapiens, UniProt P78545 1-371); settings: protein: recombinant; tags: N-terminal GST; dsDNA, one strand shown
T11 sequence: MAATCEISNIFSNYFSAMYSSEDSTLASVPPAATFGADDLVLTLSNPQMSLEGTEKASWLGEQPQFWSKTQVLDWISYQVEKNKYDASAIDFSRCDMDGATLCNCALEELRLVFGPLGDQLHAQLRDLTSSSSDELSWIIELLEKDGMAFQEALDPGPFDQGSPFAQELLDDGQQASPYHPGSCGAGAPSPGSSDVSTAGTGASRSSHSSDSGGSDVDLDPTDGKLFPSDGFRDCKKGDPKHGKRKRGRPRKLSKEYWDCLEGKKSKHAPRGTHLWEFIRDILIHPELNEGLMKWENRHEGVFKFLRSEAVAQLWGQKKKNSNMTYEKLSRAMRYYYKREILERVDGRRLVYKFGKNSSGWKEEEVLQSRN
How it was run: as §1

CRX = CRX (Homo sapiens, UniProt O43186 1-299); settings: protein: recombinant; tags: N-terminal GST; dsDNA, one strand shown
CRX, sequence (O43186 whole entry): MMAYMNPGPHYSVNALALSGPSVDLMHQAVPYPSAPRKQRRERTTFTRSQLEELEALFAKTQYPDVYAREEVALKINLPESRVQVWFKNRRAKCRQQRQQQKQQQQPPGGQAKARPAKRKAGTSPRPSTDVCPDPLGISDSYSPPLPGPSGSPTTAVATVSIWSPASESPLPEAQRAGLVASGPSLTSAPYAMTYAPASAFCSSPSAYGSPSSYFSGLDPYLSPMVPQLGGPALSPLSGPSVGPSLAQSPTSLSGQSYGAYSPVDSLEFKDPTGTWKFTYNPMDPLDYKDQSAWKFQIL
How it was run: as §1

ETV1 = ETV1 (Homo sapiens, UniProt P50549 1-477); settings: protein: recombinant; tags: N-terminal GST; dsDNA, one strand shown
ETV1, sequence (P50549 whole entry): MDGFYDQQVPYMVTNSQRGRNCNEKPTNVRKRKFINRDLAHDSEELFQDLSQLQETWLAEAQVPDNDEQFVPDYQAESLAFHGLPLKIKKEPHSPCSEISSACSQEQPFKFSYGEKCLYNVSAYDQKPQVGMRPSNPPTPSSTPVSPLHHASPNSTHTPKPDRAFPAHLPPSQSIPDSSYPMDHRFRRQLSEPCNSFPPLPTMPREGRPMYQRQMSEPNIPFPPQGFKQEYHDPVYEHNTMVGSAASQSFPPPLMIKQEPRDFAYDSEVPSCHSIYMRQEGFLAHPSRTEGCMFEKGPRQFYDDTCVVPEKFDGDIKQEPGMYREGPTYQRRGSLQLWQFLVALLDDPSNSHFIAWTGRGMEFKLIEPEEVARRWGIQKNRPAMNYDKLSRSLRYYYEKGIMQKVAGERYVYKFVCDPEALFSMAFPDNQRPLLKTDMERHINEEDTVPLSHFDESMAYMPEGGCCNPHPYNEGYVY
How it was run: as §1

ACCTCT
binding signal (FLI1): 1.32 fold enrichment (6-mer frequency, TF over GST control) | binding signal (ELK1): 1.37 fold enrichment (6-mer frequency, TF over GST control) | binding signal (GABPA): 1.41 fold enrichment (6-mer frequency, TF over GST control) | binding signal (ERG): 1.41 fold enrichment (6-mer frequency, TF over GST control) | binding signal (ELF1): 1.47 fold enrichment (6-mer frequency, TF over GST control) | binding signal (EHF): 1.37 fold enrichment (6-mer frequency, TF over GST control) | binding signal (SPI1): 1.29 fold enrichment (6-mer frequency, TF over GST control) | binding signal (SPIB): 1.24 fold enrichment (6-mer frequency, TF over GST control) | binding signal (ELK3): 1.36 fold enrichment (6-mer frequency, TF over GST control) | binding signal (FEV): 1.3 fold enrichment (6-mer frequency, TF over GST control) | binding signal (ETV5): 1.31 fold enrichment (6-mer frequency, TF over GST control) | binding signal (HSF1): 1.18 fold enrichment (6-mer frequency, TF over GST control) | binding signal (SPIC): 1.47 fold enrichment (6-mer frequency, TF over GST control) | binding signal (ELF4): 1.33 fold enrichment (6-mer frequency, TF over GST control) | binding signal (ELK4): 1.29 fold enrichment (6-mer frequency, TF over GST control) | binding signal (ETV2): 1.35 fold enrichment (6-mer frequency, TF over GST control) | binding signal (ELF3): 1.51 fold enrichment (6-mer frequency, TF over GST control) | binding signal (CRX): 1.19 fold enrichment (6-mer frequency, TF over GST control) | binding signal (ETV1): 1.3 fold enrichment (6-mer frequency, TF over GST control)
